From PubChem BioAssay AID652106 (National Center for Advancing Translational Sciences (NCATS), 2013)
Among all 370,000 compounds or so, about 500 (0.14%) were called active. A call without a number means that no potency is given here. About 2% were inconclusive and are not listed. Calls come from the whole dose curve; as a rule, active = well fitted activation curve with a large enough effect; inconclusive = small, poorly fitted or top-dose-only effect; inactive = no such curve, though single readings can be large or run the other way. For the sample, actives were picked, then their nearest neighbours and some compounds at random.

assay: qHTS of alpha-syn Inhibitors; details: Yeast expressing alpha-synuclein, BacTiter-Glo, 24 h; Potency: growth rescue; series mostly up to 46.1 µM; note: nearly all actives have a fitted effect of over 65% in size
Description: The goal of this project is to identify new chemical probes capable of reversing the toxicity associated with the Parkinson disease-related protein, alpha-synuclein. Compounds will be selected on their ability to restore growth in yeast cells expressing toxic levels of alpha-synuclein. These compounds will provide a complementary approach to deciphering the tangled mechanisms of toxicity and protection that we have uncovered through genome-wide genetic screens and are beginning to uncover in a large-scale proteomics analysis with mass spectroscopy. To this end, a miniaturized assay was developed to be screened against the Molecular Libraries Small Molecule Repository (MLSMR) to discover alpha-synuclein inhibitors. Please note that in the set-up this yeast-based assay compounds that inhibit as alpha-syn, have a read-out as activators. NIH Chemical Genomics Center [NCGC] NIH Molecular Libraries Probe Centers Network [MLPCN] MLPCN Grant: NS060957 Assay Submitter (PI): Susan Lindquist, Whitehead Institute/MIT
Dispense 2.5 microL yeast galactose medium per 1536-well plate, pin compound, dispense 2.5 microL alpha-synuclein expressing yeast in galactose medium at OD600=0.02 (pregrown in raffinose medium to mid-log phase) per well, incubate for 24 hr at 30 deg C, and cell growth will be measured using 5 microL of Bactiter/Glo reagent to entire plate and read using Luminescence Protocol in ViewLux.
Potency is the fitted concentration of half-maximal effect.

Row | Structure (SMILES) | Potency
1 | COc1ccc(OC)c(Nc2nc(-c3ccc(O)c(O)c3)cs2)c1 | 11.2 µM (active)
2 | O=C(CCS(=O)(=O)c1ccc2c(c1)NC(=O)CO2)Nc1cccc(C(F)(F)F)c1 | inactive
3 | NS(=O)(=O)c1ccc(NC(=O)CSc2nnc3c(n2)[nH]c2ccccc23)cc1 | inactive
4 | COc1ccc(Cl)cc1C(=O)NNC(=O)c1nc2nc(C)cc(C)n2n1 | inactive
5 | CC(=O)c1ccc[n+](C(C)CCC(C)[n+]2cccc(C(C)=O)c2)c1 (centres undefined) | inactive
6 | O=C(c1ccc2c(=O)n(Cc3ccco3)c(=S)[nH]c2c1)N1CCCC1 | inactive
7 | O=C1OCCN1C(=O)[C@H]1[C@H](c2ccccc2)C(c2ccc(F)cc2)=NN1c1ccccc1 | inactive
8 | CC1(C)Cc2ccccc2-c2c[nH]c(=O)n21 | inactive
9 | CCC(=O)Nc1cccc(-c2nc3cc(C)ccc3o2)c1 | inactive
10 | Cc1ccc(NC(=O)NCC(c2cccnc2)N2CCOCC2)cc1 (centres undefined) | 5.62 µM (active)
11 | CN(C)c1ccc(/C=C/c2sc3ccccc3[n+]2C)cc1 | inactive
12 | CN(C)C1=C2C=CC=CC2/C(=C2/C=Cc3ccccc32)C=C1 (centres undefined) | inactive
13 | CC(C)C[C@@H](COCc1ccc(Cl)cc1)N1CCN(C(=O)c2ccc(Cl)cc2Cl)CCC1=O | 15.8 µM (active)
14 | CCN1CCN(C(=O)C2(NC(=O)Nc3cccc(F)c3)CCCCC2)CC1 | inactive
15 | COc1cc(OC)c(OC)cc1/C=C1\C=Cc2ccccc21 | inactive
16 | O=C(CN1C(=O)COc2ccc(S(=O)(=O)N3CCCCCC3)cc21)N1CCN(c2cccc(C(F)(F)F)c2)CC1 | inactive
17 | Oc1ccc(Cl)cc1C1C=C(c2ccc3c(c2)OCO3)NC(c2c(F)cccc2Cl)N1 (centres undefined) | inactive
18 | CCc1ccccc1NC(=O)/C(=C/c1ccccc1)c1ccccc1 | inactive
19 | CC(=O)NC(=S)NNC(=O)c1ccc(Br)cc1 | 12.6 µM (active)
20 | O=C(COC(=O)CSc1nnc(-c2ccc(Cl)cc2)o1)Nc1cc(Cl)cc(Cl)c1 | inactive
21 | O=C1CSC2(C(=O)N(Cc3ccccc3)c3ccccc32)N1c1cccc(F)c1 (centres undefined) | inactive
22 | COCc1cccc(-c2csc(C(O)c3ccc(F)cc3)n2)c1 (centres undefined) | inactive
23 | COc1cccc(C(=O)c2sc3nc(-c4ccccc4)cc(C(F)(F)F)c3c2N)c1 | inactive
24 | CC1COc2ccccc2N1C(=O)c1ccc(F)cc1 (centres undefined) | inactive
25 | CCOC(=O)c1c(NC(=O)c2ccc(S(=O)(=O)N3CCCC(C)C3)cc2)sc2c1CCN(C(C)C)C2 (centres undefined) | inactive

Row | Structure (SMILES) | Potency
26 | Cc1ccc(-n2c(SCC(=O)c3ccccc3)nc3c([nH]c4ccccc43)c2=O)cc1 | inactive
27 | CN(C)c1ccnc2sc(C(=O)c3ccccc3)c(N)c12 | 25.1 µM (active)
28 | COc1ccc(Oc2cn[nH]c2-c2ccc(OC)cc2O)cc1 | 17.8 µM (active)
29 | Cc1ccc(C)c(NC(=S)NCC(c2cccnc2)N2CCOCC2)c1 (centres undefined) | inactive
30 | COc1ccc(C2Nc3ccc(NC(=O)COC(C)=O)cc3C(=O)N2Cc2ccccc2)cc1COc1ccc(NC(C)=O)cc1 (centres undefined) | inactive
31 | Cc1ccc(C(=O)CSc2nc(-c3ccccc3)nc3c2CCCC3)c(C)c1 | inactive
32 | CC1(C)CC(=O)c2cc(C(=O)NCc3ccccc3)c(=O)[nH]c2C1 | inactive
33 | COc1ccc(CN2CCc3nc(Nc4ccccc4)ncc3C2)c(OC)c1OC | inactive
34 | O=C1c2ccccc2C(=O)N1c1ccc(S(=O)(=O)N2CCOCC2)c2ccccc12 | inactive
35 | O=C(c1cnn2c1NC(=C1CC1)C=C2C(F)F)N1CCc2ccccc2C1 | inactive
36 | CN(C)c1ccc(C=Nc2ccc(/C=C/c3ccnc4ccccc34)cc2)cc1 | inactive
37 | CCOC(=O)c1ccc(NC(=O)C2CCN(S(=O)(=O)c3ccc4c(c3)CCCC(=O)N4)CC2)cc1 | inactive
38 | CCN(CC)c1ccc(/C=C/c2c(C)cnc3ccc(C)cc23)cc1 | inactive
39 | Cc1cccc(NC(=O)COC(=O)c2ccccc2OCc2cccc(Br)c2)c1 | inactive
40 | O=C(c1ccco1)N(Cc1cccs1)c1ccc(O)cc1 | inactive
41 | COc1ccc(Cl)cc1C(=O)NNC(=S)NC(=O)/C=C/c1ccco1 | 3.55 µM (active)
42 | CCC1(C)CC(=O)NC1=O (centres undefined) | inactive
43 | O=C(NC(=S)NC1CCS(=O)(=O)C1)c1cccc([N+](=O)[O-])c1 (centres undefined) | inactive
44 | CO[C@H]1O[C@@H]2O[C@@]3(C)CC[C@@H]4[C@@H](C)CC[C@@H]([C@H]1C)[C@@]24OO3 | inactive
45 | COc1ccc(CNc2nc(-c3ccc(Cl)cc3)nn2S(=O)(=O)c2ccc(C)cc2)cc1 | inactive
46 | O=[N+]([O-])c1ccc(S(=O)(=O)N2CCN(c3nc(-c4ccccc4)nc4ccccc34)CC2)cc1 | inactive
47 | S=c1[nH]c(=S)c2n[nH]nc2[nH]1 | inactive
48 | OC(CBr)CN1CCCCC1 (centres undefined) | inactive
49 | COc1c(C)c2c(c(O)c1C/C=C(\C)CCC(=O)O)C(=O)OC2 | 7.08 µM (active)
50 | COc1ccc(-c2nc(=N)sn2-c2ccccc2)cc1 | inactive

Row | Structure (SMILES) | Potency
51 | CNC(=S)NNC(=O)c1ccc(N(C)C)cc1 | inactive
52 | CCCS(=O)(=O)Nc1cccc(-c2cn3ccsc3n2)c1 | inactive
53 | COc1ccc(-c2c(C)c3ccc(O)c(CN4CCCC4)c3oc2=O)cc1OC | inactive
54 | COc1ccc(Cn2c(=O)[nH]c3cc(C(=O)N4CCN(C(=O)c5ccco5)CC4)ccc3c2=O)cc1 | inactive
55 | COc1ccc(-c2nc3c(c(SCC(=O)Nc4ccc(C(=O)O)cc4)n2)Cc2ccccc2O3)cc1 | inactive
56 | COc1ccc(/C=C/c2ccccn2)cc1OC | inactive
57 | CC(C)(C)c1ccc(C(=O)C[n+]2cccc3cc(Cl)ccc32)cc1 | inactive
58 | Oc1ccc(N=Nc2nccs2)c(O)c1 | 2.24 µM (active)
59 | CN(CCC#N)c1ccc(C=O)cc1 | inactive
60 | CN(C(=N)N)c1ccc(/C=C2\C=Cc3ccccc32)cc1 | inactive
61 | O=C(COC(=O)c1ccccc1OCCOc1ccccc1)Nc1cccc(Br)c1 | inactive
62 | Cc1ccc(C(CNC(=O)Nc2ccccc2)N2CCN(C)CC2)cc1 (centres undefined) | inactive
63 | CC(C)CC(=O)NC(=S)NNC(=O)c1cccc([N+](=O)[O-])c1 | 17.8 µM (active)
64 | Cc1ccc2ccc3c(c2n1)NS(=O)(=O)c1ccccc1-3 | inactive
65 | CCC(CC)C(=O)N1CCc2cc(OC)c(OC)cc2C1COc1ccc(F)cc1 (centres undefined) | inactive
66 | O=C(CSc1ccccc1)Nc1cccc(S(=O)(=O)N2CCOCC2)c1 | inactive
67 | Cc1ccc(C=O)cc1Cl | inactive
68 | O=C(CN1C(=O)COc2ccc(S(=O)(=O)N3CCOCC3)cc21)N1CCN(c2cccc(Cl)c2)CC1 | inactive
69 | O=C(NNC(=O)c1ccc(Cl)nc1)c1ccc(Br)cc1 | inactive
70 | CN(N=O)c1ccc(C=C2c3ccccc3-c3ccccc32)cc1 | inactive
71 | O=[N+]([O-])c1ccccc1S(=O)(=O)Nc1cccc2cccnc12 | inactive
72 | CC(C)(C(=O)NO)c1ccccc1 | inactive
73 | O=C1OCCN1C(=O)[C@H]1[C@H](c2ccc(Cl)cc2)C(c2cccc(Cl)c2)=NN1c1ccc(Br)cc1 | inactive
74 | CCN(CC)c1nc(C#N)nc(OC)n1 | inactive
75 | CCN(CC)c1ccc(S(=O)(=O)N2CCCCC2)cc1NC(=O)C1=COCCO1 | inactive

Row | Structure (SMILES) | Potency
76 | CCOC(=O)/C(=C\c1ccc([N+](=O)[O-])cc1)C(=O)c1cc(C(C)=O)c(Nc2ccccc2)s1 | inactive
77 | Cc1ccc(C)c(N2CCN(C(=O)Cn3ncn4cccc4c3=O)CC2)c1 | inactive
78 | O=C(COc1ccccc1)Nc1nonc1NC(=O)COc1ccccc1 | inactive
79 | COc1ccc(-c2[nH]ncc2CN(C)Cc2c(C)n[nH]c2C)c(OC)c1 | inactive
80 | CCOC(=O)Cn1c(=O)n(C2CCCCC2)c2nc(-c3cccc(OC)c3)nc(C(N)=O)c21 | inactive
81 | COc1ccc(CNC(=O)CSc2nc3ccccc3nc2Cc2ccccc2)cc1 | inactive
82 | C/C(=N\NC(=O)c1cccc([N+](=O)[O-])c1)c1cccnc1 | inactive
83 | CN(C)CCCn1c(-c2ccc(Cl)cc2)csc1=Nc1ccccc1 | inactive
84 | Cc1[nH]c2ccccc2c1C(=O)C(=O)N(C)c1ccccc1 | inactive
85 | COc1ccc(-c2c(-c3ccc(OC)cc3O)nc(C)nc2C(F)(F)F)cc1 | inactive
86 | Cc1c(CCO)sc[n+]1CC(=O)c1ccc2ccccc2c1 | inactive
87 | COc1ccc(CC(=O)Nc2nnc3n2CCS3)cc1OC | inactive
88 | CCN(CC)c1ccc(S(=O)(=O)N2CCOCC2)cc1NC(=O)CSc1cccc[n+]1[O-] | 17.8 µM (active)
89 | c1ccc(Cn2nnc3c(N4CCCCC4)ncnc32)cc1 | inactive
90 | C=COC(=O)N1CCN(/[N+]([O-])=N/Oc2ccc([N+](=O)[O-])cc2[N+](=O)[O-])CC1 | inactive
91 | CCOc1ccc(NC(=O)CSc2nnc3c(n2)[nH]c2ccc(S(=O)(=O)N4CCOCC4)cc23)cc1 | inactive
92 | CC(=O)c1cccc(-c2ccc(CN3C(CC(C)C)C(=O)N(Cc4cn(CC5CCCCC5)nn4)CCS3(=O)=O)cc2)c1 (centres undefined) | inactive
93 | O=C(COc1ccccc1C(=O)Nc1ccccc1)Nc1cccc(F)c1 | inactive
94 | O=S(=O)(Nc1cccc2cccnc12)c1cccc2cccnc12 | inactive
95 | CCC(C)N(c1ccc(/C=C/c2ccnc3ccccc23)cc1)C(C)CC (centres undefined) | inactive
96 | OC[C@@H]1O[C@H](n2cnc3c(SCc4ccccc4)ncnc32)[C@H](O)[C@H]1O | inactive
97 | COc1cc(OC)c(/C=C/c2ccnc3ccccc23)c(OC)c1 | inactive
98 | CCC(C)NC(=O)c1cc(Cl)ccc1OC (centres undefined) | inactive
99 | CC(=O)N1CCN(CC(=O)Nc2ccc(C)c(F)c2)CC1 | inactive
